Laboratory results taken from PubChem BioAssay AID1578 (Sanford-Burnham Center for Chemical Genomics, 2009).
Among all 290,000 compounds or so, about 3,000 (1%) were called active. This is one part of a sample in which actives are shown more often than they occur. No stated cut-off is given here; in the data, active means inhibition mostly above about 36% (no sharp cut-off); inactive means mostly below about 34%.

Test: NOD1 signaling inhibitors, primary screen, cell-based, luminescence, uHTS (AID 1578);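 further: HEK-293T reporter cells stimulated with the NOD1 agonist gamma-tri-DAP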
Conditions: NOD1-driven NF-kB luciferase reporter cells, at 4 µM, hits give high values
In the case of COc1cc(OC)cc(C(=O)OCCCOC(=O)c2cc(OC)cc(OC)c2)c1, the inhibition is reported as -7.2% (inactive). For Oc1ccccc1N=Cc1c(O)ccc2oc3c(c12)CCCC3, the inhibition was -2.1% (inactive). In the case of Cc1cc(C)c2sc(N(CCN(C)C)C(=O)c3ccc4ccccc4c3)nc2c1, the inhibition is reported as -10.4% (inactive). With O=C(NNC1=C(C(=O)C(F)(F)F)CCC1)c1ccc(Cl)cc1 the inhibition was 19.2% (inactive). For CCC(=O)Nc1cccc2c1C(=O)N(C)C2=O, the inhibition was 83.2% (active). In the case of Cc1cccc(OCCOC(=O)C2CCN(S(=O)(=O)c3ccc(C)c(C)c3)CC2)c1, the inhibition is reported as -9.6% (inactive). In the case of CN(c1ccc(C(=O)NCCC2=CCCCC2)cc1)S(C)(=O)=O, the inhibition is reported as 68.1% (active). For O=C(CNC(=O)Cn1ccc2ccccc2c1=O)NCCCN1CCN(c2cccc(Cl)c2)CC1, the inhibition was 9.9% (inactive). In the case of COc1cc(S(=O)(=O)NCc2ccncc2)c(OC)cc1C, the inhibition is reported as -15.2% (inactive). With O=[N+]([O-])c1ccc(/C=[N+](\[O-])[C@@H]2CCCC[C@@H]2/[N+]([O-])=C/c2ccc([N+](=O)[O-])o2)o1 the inhibition was -2% (inactive). In the case of CCN(CC)S(=O)(=O)c1cc(NC(=O)CCCOc2ccc(C(C)=O)cc2)ccc1C, the inhibition is reported as 6.3% (inactive). For CC(=O)c1cnc2nc(SCc3ccccc3)nn2c1C, the inhibition was -36% (inactive). With COCCN1Cc2cccc(C(=O)Nc3cccc(-c4nc5ccccc5[nH]4)c3)c2C1=O the inhibition was -5.5% (inactive). With Cc1ccccc1CN1CCN(CC(=O)NCc2ccco2)C1=O the inhibition was -14.9% (inactive). In the case of C[C@@H]1NC(=O)[C@H](CCC(=O)O)NC(=O)c2cc([N+](=O)[O-])cc(F)c2NCCC[C@@H](C(N)=O)NC1=O, the inhibition is reported as -18.8% (inactive). In the case of O=C(c1ccco1)N1CCN(c2ncnc3c2nnn3Cc2ccccc2Cl)CC1, the inhibition is reported as 11.1% (inactive). With C/C(=N\NC(=O)c1ccoc1C)c1ccc(Br)s1 the inhibition was 15.3% (inactive). For C#CC(=O)N(c1cc(OC)ccc1OC)C(C(=O)NC1CCCC1)c1cccs1 (configuration not stated), the inhibition was -17.4% (inactive). With COc1cccc2sc(Nc3nnc(-c4ccc(F)cc4)o3)nc12 the inhibition was -29.8% (inactive). With O=C(O)CN1C(=O)/C(=C/c2ccc(SCc3ccccc3)o2)SC1=S the inhibition was -39.2% (inactive). With CCN1CCS/C1=C\C=C\C1=[N+](CC)CCS1 the inhibition was 53.8% (active). For CC(C(=O)Nc1c2c(cc3c1CCC3)CCC2)N1CCCC1 (configuration not stated), the inhibition was 63.4% (active). With CC1(C)C(C=C(Cl)Cl)C1C(=O)N/N=C/c1ccccc1F (configuration not stated) the inhibition was 80.1% (active). For Cc1cccc2sc(NNC(=O)c3cc(-c4cccs4)nc4ccccc34)nc12, the inhibition was 86.7% (active). With Cc1nc2ccccn2c1C(=O)N=Nc1c(O)n(CCC(C)C)c2ccccc12 the inhibition was 92% (active). With COCCNC(=S)Nc1ccccc1Cc1ccccc1 the inhibition was 45.2% (active). With C=CCc1c(OC(C)=O)c2ccccc2n(C)c1=O the inhibition was -38% (inactive). For Cc1ccc(C)c(NS(=O)(=O)c2csc(C(N)=O)c2)c1, the inhibition was -9.7% (inactive). In the case of COc1ccc(-c2cc3nc[nH]c(=O)c3s2)cc1, the inhibition is reported as -1.7% (inactive). For COc1ccc2[nH]c(C(=O)O)c(NS(=O)(=O)c3ccc(C)c(C)c3)c2c1, the inhibition was -3.1% (inactive). For O=C(O)c1cccc(Nc2ccc([N+](=O)[O-])cn2)c1, the inhibition was -19.2% (inactive). For CC(C)(C)OC(=O)N1CCC(CC2CC(c3cccc(Br)c3)=NO2)(C(=O)O)CC1 (configuration not stated), the inhibition was -12.7% (inactive). For COc1ccc(OC/C(O)=C(\C#N)c2nc3ccccc3[nH]2)cc1, the inhibition was -23.4% (inactive). In the case of CCOC(=O)c1cnn(-c2nc(SC)nc3sc4c(c23)CCCC4)c1N, the inhibition is reported as -0.3% (inactive). For N#CC(c1nc2ccccc2nc1N1CCCC1)S(=O)(=O)c1ccccc1 (configuration not stated), the inhibition was 10.2% (inactive). For COc1cc(/C=C2/C(=O)NN(c3ccc(Cl)c(Cl)c3)C2=O)cc([N+](=O)[O-])c1O, the inhibition was 14.3% (inactive). With CCN1C(=NCc2ccc(OC)cc2)N[C@@H](c2ccccc2)C(C(=O)OC)=C1C the inhibition was -15.5% (inactive). For NC(=O)c1cc2ccc(O)cc2oc1=Nc1ccccc1, the inhibition was 92.8% (active). In the case of CCOC(=O)c1c(C)[nH]c(C)c1C(=O)CSc1nc2ccccc2c(=O)n1-c1ccc(F)cc1, the inhibition is reported as -19.8% (inactive). With Cc1cccc(N(C(=O)CNC(=O)c2ccco2)C(C(=O)NC2CCCC2)c2ccncc2)c1 (configuration not stated) the inhibition was -12.6% (inactive). In the case of O=C(NCC1CCCO1)c1ccc(S(=O)(=O)N2CCC(c3nc4ccc(Cl)cc4[nH]3)CC2)cc1 (configuration not stated), the inhibition is reported as -25.9% (inactive). In the case of Cc1cccn2c(=O)c3cc(S(=O)(=O)c4ccc(Br)cc4)c(=N)n(C4CCCC4)c3nc12, the inhibition is reported as -42.6% (inactive). For Nc1cccnc1S(=O)(=O)c1ccccc1, the inhibition was -2.3% (inactive). In the case of Cc1nn(C)cc1/C=C/C(=O)c1ccccc1, the inhibition is reported as -44.5% (inactive). For COc1cc(N=CC2=C(O)c3ccccc3C2=O)cc(OC)c1, the inhibition was -21.7% (inactive). For O=c1[nH]cnc2c1sc1nc3c(c(-c4ccc(Cl)cc4)c12)CCC3, the inhibition was 78.1% (active). With O=C(CCC(=O)Nc1nnc(C2CCCCC2)s1)NCc1ccc(F)cc1 the inhibition was -10.8% (inactive). With COc1ccccc1N=Nc1ccc(O)c2ncccc12 the inhibition was -11.7% (inactive). With O=C1/C(=C/c2ccc(F)cc2)CCC1C1CCCC1 (configuration not stated) the inhibition was -42.1% (inactive). In the case of CCc1ccc(NC(=O)C(=O)NCCN2CCN(Cc3ccc([N+](=O)[O-])cc3)CC2)cc1, the inhibition is reported as 12.5% (inactive). In the case of OCCN1CCN(c2ncnc3sc(-c4ccccc4)cc23)CC1, the inhibition is reported as -0.1% (inactive). In the case of CCOc1ccccc1N(C)S(=O)(=O)c1ccc2c(c1)N(C(C)=O)CCO2, the inhibition is reported as 5.2% (inactive). With COc1cccc2cc(C(=O)NCc3ccc(C)cc3)c(=N)oc12 the inhibition was 18.3% (inactive). For Cc1c(C(=O)N2CCN(c3ccccc3)CC2)sc2nc3n(c(=O)c12)CCC3, the inhibition was 0.9% (inactive). In the case of Cc1ccc(Cn2c(S(=O)(=O)O)nc3ccccc32)cc1, the inhibition is reported as -25.7% (inactive). With COc1ccc(Cn2c(C)c(C)c(C#N)c2NC(=O)Nc2ccc(F)cc2)cc1 the inhibition was -50% (inactive). With CN(C)CCNC(=O)/C(=C/c1ccc(-c2cccc(Cl)c2)o1)NC(=O)c1ccccc1 the inhibition was 112% (active). With CN(NS(=O)(=O)c1ccc(Br)cc1)c1nc(C(F)(F)F)nc2ccccc12 the inhibition was 31.4% (active). With O=c1[nH][nH]c(C(F)(F)F)c1C=NCc1cccc(Cl)c1 the inhibition was -0.4% (inactive). In the case of Cc1ccc(S(=O)(=O)N2CCN(C(=O)c3sccc3-c3ccccc3)CC2)cc1, the inhibition is reported as -24.8% (inactive). With O=C(CNS(=O)(=O)c1cccc2nsnc12)NCc1ccc(Cl)cc1 the inhibition was 47.4% (active). For Cc1nn(C)cc1CNC(=O)c1ccc(Br)o1, the inhibition was -3.1% (inactive). With CCNC(=S)N1CCN(c2ccc([N+](=O)[O-])cc2)CC1 the inhibition was 16% (inactive). For CC(=O)Nc1ccc(-c2csc(-c3cccnc3)n2)cc1, the inhibition was -31.8% (inactive). With COc1cc(/C=C2\C(=O)ON=C2c2ccccc2)cc(Br)c1O the inhibition was 13.8% (inactive). For COP(=O)(OC)C(Nc1ccc(Cl)cc1)c1ccccc1 (configuration not stated), the inhibition was -7.2% (inactive). With CN(CCN1CCOCC1)Cc1nc(-c2cccs2)no1 the inhibition was -22.4% (inactive). In the case of O=C(CN1C(=O)NC2(CCCCCCC2)C1=O)NC1CCCc2ccccc21 (configuration not stated), the inhibition is reported as -29.3% (inactive). For c1ccc(-c2ccc(-c3nc(-c4ccccn4)no3)cc2)cc1, the inhibition was 99.9% (active). For CCCC(C)c1nc(C(N)=O)c2[nH]c(=O)n(-c3ccc(OC)c(OC)c3)c2n1 (configuration not stated), the inhibition was -11.9% (inactive). In the case of CC1=CC(=C2C(=O)c3ccccc3C2=O)C=C(C)N1C, the inhibition is reported as -1.3% (inactive). In the case of CC1CCN(c2ccc(-c3cccs3)nn2)CC1, the inhibition is reported as 31.4% (active). For CC(C)c1cccc(C(C)C)c1NC(=O)c1ccccc1, the inhibition was -17.6% (inactive). With COc1ccc(-c2cc(C(=O)NCC3CCCO3)c3cc(C(C)C)ccc3n2)cc1 (configuration not stated) the inhibition was -1.8% (inactive). For Cc1ccc(-c2cc3nc(-c4ccc(Br)cc4)cc(N)n3n2)cc1, the inhibition was -9.8% (inactive). For CC1Cc2ccccc2N1C(=O)CSc1nnc2c(n1)[nH]c1ccc(F)cc12 (configuration not stated), the inhibition was 48.5% (active). For COC(=O)Cc1csc(NC(=O)CSc2nnc3ccccn23)n1, the inhibition was -22.5% (inactive). For COc1ccc(/C=C2/SC(=S)N(CCCC(=O)Nc3ccccc3C(=O)O)C2=O)cc1, the inhibition was 34.1% (inactive). In the case of CCOC(CNc1cc(C)nc2c(-c3ccccc3OC)c(C)nn12)OCC, the inhibition is reported as -6.1% (inactive). With C/C(=N\NC(=O)c1ccc(-c2ccccc2)cc1)c1ccco1 the inhibition was -46.6% (inactive). In the case of CCNC(=S)N/N=C(\C)c1ccc2ccccc2c1OC(F)F, the inhibition is reported as -20.3% (inactive). For CN(Cc1ccccc1F)c1nc(-c2cccs2)nc2ccccc12, the inhibition was 67.9% (active). With Cn1c2c(c(=O)n(C)c1=O)C(CC(=O)Nc1ccccc1)C(=O)N2 (configuration not stated) the inhibition was -23.5% (inactive). In the case of O=C(CNC(=S)N(CCCN1CCOCC1)Cc1cccs1)NCc1ccc(Cl)cc1, the inhibition is reported as -16.7% (inactive). In the case of CCCCC(=O)Nc1cc2nn(-c3ccc(OC)cc3)nc2cc1C, the inhibition is reported as -94.7% (inactive). For CCc1ccc2oc(C(=O)NCCc3ccc(S(N)(=O)=O)cc3)cc(=O)c2c1, the inhibition was -0.9% (inactive). In the case of CCn1nc(C(=O)OCC(=O)c2cc(C)n(Cc3cccs3)c2C)c2ccccc2c1=O, the inhibition is reported as -15% (inactive). For O=C(Nc1ccccc1)Nc1cc(OCC(F)(F)F)cc(OCC(F)(F)F)c1, the inhibition was -5.2% (inactive). With Cc1ccc(N=Cc2sc(O)c3ccccc23)cc1 the inhibition was -36.5% (inactive). With Cc1ccc(NC(=S)N(Cc2ccc(Br)cc2)Cc2ccc(C(=O)O)cc2)cc1C the inhibition was -22.8% (inactive). In the case of O=C(CCCN1C(=O)/C(=C/c2cccs2)SC1=S)Nc1ccccn1, the inhibition is reported as 63.6% (active). In the case of O=C1C=C(NC2=CC3OC(c4ccccc4)OCC3OC2=O)CCC1 (configuration not stated), the inhibition is reported as -24.3% (inactive). In the case of CCC(=O)Nc1nc2ccccc2n1CCN(C)C, the inhibition is reported as -15.3% (inactive). With CC(C)c1ccc(NC2CCCN(C(=O)c3cccc(N4CCNC4=O)c3)C2)cc1 (configuration not stated) the inhibition was 30.5% (inactive). In the case of Cc1cc(=O)[nH]c(SCC(=O)Nc2ccc(F)cc2)c1C#N, the inhibition is reported as -21.3% (inactive). With CCN(CC(=O)Nc1ccc(NC(C)=O)cc1)C(=O)/C=C/c1cn(-c2ccccc2)nc1-c1ccc(C)cc1 the inhibition was 15.8% (inactive). In the case of CSc1nncc(-c2ccc(F)cc2)n1, the inhibition is reported as 12.5% (inactive). With CC(C)Sc1nnc(NC(=O)C2CC2)s1 the inhibition was 37.9% (active). With Nc1nc(CCl)nc(N(c2ccccc2)c2ccccc2)n1 the inhibition was 50.5% (active). For CCOC(=O)c1cc(C)n(CCc2ccccc2)c1C, the inhibition was -18.3% (inactive). For Cc1cc(C)c(NC(=S)N(CCCN2CCN(C)CC2)Cc2cccs2)c(C)c1, the inhibition was -25.1% (inactive). In the case of O=S(=O)(NCc1ccc(F)cc1)c1ccc(-n2cnnn2)cc1, the inhibition is reported as -14.1% (inactive).
